{"source": "PubChem BioAssay (NCI)", "note": "The panel holds about 83,000 compounds, 20% with a hit somewhere; the sample as a whole holds those more often.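 How to read the values: 0–100, growth inhibition (40 = 60% inhibited); 0, no net growth; -100 to 0, cell death (-40 = 40% of starting cells died; -100 = all dead).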 Values without a mark were called inactive. The source made the active and inactive calls. The calls were made as follows: active = growth percent below 10; inactive = the rest.", "data": [{"tested_on": "HCT-116 colon", "assay": "NCI-60 one-dose screen, 48 h (100 = growth as untreated, 0 = no growth, -100 = all killed)", "conditions": "10 µM unless noted", "values": [{"smiles": "COc1cccc([C@H]2c3[nH]c4ccccc4c3C[C@H]3C(=O)N(CCCCCCC(=O)NO)CC(=O)N23)c1", "growth": "35.3%"}, {"smiles": "CC(O)c1cnc(/C=C2\\SC(=S)N(Cc3ccccc3)C2=O)s1", "note": "(configuration not stated)", "growth": "20.2%"}, {"smiles": "Cc1cc(Cl)ccc1NC(=O)c1cc2ccccc2cc1O", "growth": "7.95% (active)"}, {"smiles": "CCn1cc(C(=O)N/N=C/c2cccs2)c(=O)c2cc(F)c(N3CCNC(C)C3)c(F)c21", "note": "(configuration not stated)", "growth": "94.5%"}, {"smiles": "CC1=C(CCC(C)N(C)Cc2ccc(OCCCN3CCCC3)cc2)C(C)(C)CCC1", "note": "(configuration not stated)", "growth": "10.7%"}, {"smiles": "COP(=O)(OC)C(C)(C)CC(=O)CC(C#N)(C#N)C(C#N)C#N", "growth": "92.4%"}, {"smiles": "CCCCC[C@@H]1Cc2cc(O)c(C(=O)O)c3c2[C@H](C[C@]2(OC[C@@H](CC(=O)[C@@](C)(CC)C(=O)OC)[C@@H]2C)O3)O1", "growth": "111%"}, {"smiles": "Nc1ncnc2c1N=C(c1ccc(Cl)cc1)CC(c1ccc3c(c1)OCO3)N2", "note": "(configuration not stated)", "growth": "83.7%"}, {"smiles": "O=[N+]([O-])/C(=C/C=C/c1ccccc1)c1ccccc1", "growth": "-5.29% (active)"}, {"smiles": "Fc1ccc(-c2nn(-c3ccccc3)cc2-c2nc3ccccc3o2)cc1", "growth": "34.8%"}, {"smiles": "COc1cc(/C=C/C(=O)c2cccc(Nc3nc(Nc4ccccc4)nc(Nc4ccccc4)n3)c2)cc(OC)c1OC", "growth": "15.1%"}, {"smiles": "C#CCOc1cccc(Nc2ncnc3c(NC(=O)C=C)cccc23)c1", "growth": "6.27% (active)"}, {"smiles": "CNc1nc(S(=O)c2ccc(C#N)cc2)nc2ccccc12", "note": "(configuration not stated)", "growth": "51.4%"}, {"smiles": "CC(=O)N(N=Nc1ccccc1)c1cccc2ccccc12", "growth": "56.4%"}, {"smiles": "O=C(/C=C/c1cn(-c2ccccc2)nc1-c1ccc([N+](=O)[O-])cc1)c1ccc(Cl)cc1", "growth": "-12.6% (active)"}, {"smiles": "COc1cc(-c2csc(NC(=O)c3cc(-n4cnc(C)c4)cc(C(F)(F)F)c3)n2)cc(OC)c1OC", "growth": "40.4%"}, {"smiles": "COc1ccc(-c2nc3c(c(-c4ccccc4)nn3-c3ccccc3)c(-c3ccc(N4CCOCC4)cc3)c2C#N)cc1", "growth": "96%"}, {"smiles": "CSc1nc2sc3c(c2c(=O)n1-c1ccc([N+](=O)[O-])cc1)CCCCC3", "growth": "84.4%"}]}, {"tested_on": "HCC-2998 colon", "assay": "NCI-60 one-dose screen, 48 h (100 = growth as untreated, 0 = no growth, -100 = all killed)", "conditions": "10 µM unless noted", "values": [{"smiles": "CS(=O)(=O)Nc1cc(-c2ccc3ncnc(Nc4c(Cl)ccc5c4OCO5)c3c2)cnc1Cl", "growth": "-36% (active)"}, {"smiles": "O=C(Nc1cc(Cl)ccc1O)c1ccc(Nc2ccnc(C(F)(F)F)c2)cc1", "growth": "35.1%"}, {"smiles": "OCCOCCN(Cc1ccccn1)Cc1cc(I)cc(I)c1O", "growth": "111%"}, {"smiles": "COc1ccc(C2c3sc4c(F)cccc4c3Oc3nc[nH]c(=O)c32)cc1", "note": "(configuration not stated)", "growth": "91.7%"}, {"smiles": "N#Cc1cccc(F)c1", "growth": "118%"}, {"smiles": "C=C(C)[C@@H]1CC[C@]2(C(=O)NCC#CCN3CCN(C)CC3)CC[C@]3(C)[C@H](CC[C@@H]4[C@@](C)(CCC#N)[C@H](C(=C)C)CC[C@]43C)[C@@H]12", "growth": "25.2%"}, {"smiles": "O=C(O)c1[nH]c(=O)[nH]c(=O)c1[N+](=O)[O-]", "growth": "99.2%"}, {"smiles": "O=c1c2cc(-c3ccccc3)sc2nc2sc(-c3ccccc3)nn12", "growth": "101%"}, {"smiles": "CCOC(=O)c1c(C)nc2c(c1N)CC(=O)N2Cc1cc(F)cc(Cl)c1", "growth": "113%"}, {"smiles": "C#Cc1cccc(Nc2ncnc3ccc(-c4cnc(N)nc4)cc23)c1", "growth": "64.7%"}, {"smiles": "Cc1ccc(/C=C2\\CN(C(=O)OC(C)(C)C)C/C(=C\\c3ccc(C)cc3)C2=O)cc1", "growth": "29.5%"}, {"smiles": "COC(=O)/C(CCC=C(C)C)=C1\\[C@@H](OC(C)=O)C[C@@]2(C)[C@H]1C[C@@H](O)[C@H]1[C@@]3(C)CC[C@H](NCCN)[C@@H](C)[C@@H]3CC[C@@]12C", "growth": "91.3%"}, {"smiles": "CCOC(=O)c1cc(C(=O)c2cc(OC)c(OC)c(OC)c2)n2ccc(-c3ccncc3)cc12", "growth": "115%"}, {"smiles": "C[C@@H]1CCC[C@H]1CC(N)C(=O)O", "note": "(some centres not stated)", "growth": "103%"}, {"smiles": "Cc1ccc(Cc2cnc(NC(=O)c3cc(Br)cs3)s2)cc1", "growth": "82.9%"}, {"smiles": "O=C1C(Cl)=C(Oc2ccccc2)C(=O)c2ccccc21", "growth": "66.5%"}, {"smiles": "CC/C(=C(/c1ccc(Cl)cc1)c1ccc(OCCN2CCCC2)cc1)c1ccc(OC)cc1", "growth": "71.1%"}, {"smiles": "N=C(N)c1ccc(-c2ccc(-c3cc(Cl)cc(Cl)c3)o2)o1", "growth": "-77.8% (active)"}, {"smiles": "COc1cc(-n2cc(-c3cc(O)c(C/C=C(\\C)CCC=C(C)C)c(O)c3)nn2)cc2c1O[C@]1(C)CC[C@@H](O)C(C)(C)[C@H]1C2", "growth": "10.2%"}]}]}
